# Measurements taken from ChEMBL document CHEMBL4513216, “Probing the Open Global Health Chemical Diversity Library for Multistage-Active Starting Points for Next-Generation Antimalarials” (ACS Infect Dis, 2020).
# Screen size: about 69,000 compounds; about 8,600 (12%) showed an effect of 50% or more. For the sample, strong results were picked, then their nearest neighbours and some compounds at random.
# System: Plasmodium berghei
# Assay: Screen against P. berghei liver stage (PbLuc), transformed with Luciferase, at 10uM
# Type: functional, HepG2
# Conditions: tested at 10 uM
row,SMILES,INHIBITION
1,O=C(NCc1ccc(Cl)s1)c1cc(CN2CCCC(O)C2)on1 (stereo unspecified),49.9%
2,CCN1CCC(c2nc3ccc(NC4CCC4)cn3n2)CC1,46.6%
3,COCC1CN(CCOc2ccc(Cl)cc2)Cc2c1cnn2C (stereo unspecified),53.9%
4,O=C(Nc1cccc(CNCc2ccccn2)c1)C1CCCC1,-0.65%
5,CCOc1ccccc1CC(=O)N1C[C@@H](C(=O)O)[C@H](c2ccncc2)C1,-5.32%
6,Cc1nc(CN2CCC3(CCN(Cc4cnn(C)c4)C3)C2=O)cs1 (stereo unspecified),25.3%
7,CC(C)N(Cc1ccc(C#N)cc1)C(=O)Nc1ccccn1,54.3%
8,COC(=O)CNc1ccc(-c2nc(Cc3ccc(OC)cc3)no2)cn1,26.6%
9,Cc1cc(N2CCC(N(C)C(=O)c3cccs3)CC2)nc(C)n1,22%
10,Cn1cc(N2C(=O)CC[C@@H]3[C@H]2CCN3CC2CCOCC2)cn1,8.52%
11,CC(=O)N1CCc2[nH]cnc2C12CCN(C(=O)Cc1cccs1)CC2,61.5%
12,CNc1nc(CNC(=O)Nc2ccc(OC(C)C)cc2F)cs1,72.3%
13,CC(C)CSCCCNC(=O)C1CCOCC1,6.54%
14,CCc1ccc(CCC(=O)N2CCOCC2c2ncon2)cc1 (stereo unspecified),27.9%
15,Cn1cnc2c1C(COCC1CCOCC1)CN(C(=O)C1CC=CC1)C2 (stereo unspecified),45.1%
16,COc1ccc(OCCc2sc(C3(O)CCCNCC3)nc2C)cc1 (stereo unspecified),52.3%
17,CC(C)Oc1ccc(NCc2ccc([S+](C)[O-])cc2)c(F)c1 (stereo unspecified),93.1%
18,O=C(NCc1ccccn1)[C@@]12CCO[C@@H]1CCN(c1ncccn1)C2,41.2%
19,CC(C)NC(=O)[C@H]1CCS(=O)(=O)[C@@H]2CN(c3ncccn3)C[C@H]12,0.164%
20,NC(=O)C1(Cc2ccc(-c3ccccc3)cc2)CCNC1 (stereo unspecified),52.7%
21,Cc1nn(C2CCCCC2)c2nc(C(C)(C)CN3CCOCC3)[nH]c12,-16.9%
22,Cc1noc([C@@]23CCO[C@@H]2CCN(S(=O)(=O)c2cccnc2)C3)n1,44.8%

row,SMILES,INHIBITION
1,Cc1sc(Oc2ccccc2Cl)nc1C(=O)O,18.14%
2,CN1CCn2c(-c3cnn(C)c3)cnc2C12CCN(CC1CC1)CC2,0.804%
3,CCC(NC(=O)C(C)(C)C)c1ccccc1C (stereo unspecified),32.9%
4,Cc1cc(C(F)(F)F)nn1CCCNC(=O)C1CCCO1 (stereo unspecified),60.4%
5,COc1ccccc1CN(C)C(=O)NCc1c(C)cc(C)[nH]c1=O,-13.3%
6,CC(CNCc1ccc2c(c1)n(C)c(=O)n2C)Oc1ccccn1 (stereo unspecified),-8.51%
7,CC(CC(=O)c1ccco1)NC(=O)c1ccccn1 (stereo unspecified),42.1%
8,COc1ccc(CN2CCn3cc(CNC(=O)C4CCC4)nc3C2)cc1,19.5%
9,CCC(C(=O)NC1CCCCC1)n1ccc2ncccc2c1=O (stereo unspecified),-4.12%
10,CCN(CCC(F)(F)F)C(=O)Nc1cccc(N2CCOCC2)c1,3.47%
11,CC(C)NC(=O)[C@@]12CCO[C@@H]1CCN(Cc1ccc3c(c1)OCO3)C2,33.5%
12,Cc1cnn(CC2CCCCN2CC(=O)Nc2cccnc2)c1 (stereo unspecified),33.4%
13,CCSc1ncc(Cl)c(C(=O)NC(CCSC)C(=O)O)n1 (stereo unspecified),15.9%
14,Cn1cc(CNCCNc2ncc(Cl)cc2Cl)cn1,-14.5%
15,COc1ccc2c(c1)C1(CCN(Cc3ccccn3)CC1)N(C)CC2,-73.3%
16,Cc1ccoc1CNCc1nnc2n1CC(C(F)(F)F)CC2 (stereo unspecified),52.6%
17,CNS(=O)(=O)c1ccsc1C(=O)OC,37.6%
18,CC(OCC1CC1)C(=O)Nc1ncn(CC(=O)N2CCCCCC2)n1 (stereo unspecified),51.7%
19,CN(CCCc1cc(-c2ccc(F)cc2)n(C)n1)CC(N)=O,-65.6%
20,Cn1cc(CN2C[C@@H]3COC[C@]3(CNC(=O)c3ccsc3)C2)cn1,34.7%
21,CN(C)Cc1ccnc(C2CN(Cc3nccs3)CCO2)n1 (stereo unspecified),35.2%
22,CCNc1nnc(SCC(=O)N2CCN(Cc3ccc(Cl)s3)CC2)s1,40.5%

row,SMILES,INHIBITION
1,CN(Cc1ccco1)[C@@H]1CN(Cc2ccoc2)C[C@@H]2CCCO[C@@H]21,41.3%
2,NCc1cnn(-c2ccccc2C(=O)NCc2ccccn2)c1,53.2%
3,O=C(CCCn1cncn1)NC1(c2ccc(Cl)cc2)CCC1,61.3%
4,O=C(NCCC1=CCCCC1)c1cc(-c2ccc(O)cc2)n[nH]1,52.6%
5,COc1ccc2c(c1)OCC(CNc1cc(N)nc(SC)n1)C2 (stereo unspecified),69.8%
6,O=C([C@@H]1CCO[C@@H]2CCN(CC3CCOCC3)C[C@H]21)N1CCCC1,30.3%
7,c1ccc(CN2CCN3C[C@H](Oc4cncnc4)C[C@H]3C2)nc1,-8.6%
8,Cn1ccc(-c2cc(C(=O)N3CCC(O)CC3)c3ccccn23)n1,42.1%
9,Cc1nc2cc(F)cc(C(=O)N3CCN(CCO)CC3)c2nc1C,-24%
10,Cc1c(C(=O)N[C@H]2CN(CCS(C)(=O)=O)C[C@@H]2C2CC2)cnn1C,29%
11,O=C(C1=CC2(CCN(CCO)CC2)c2ccccc21)N1CCCC1,13.6%
12,COc1ccccc1NC(=O)NCC(O)c1ccc(F)cc1F (stereo unspecified),12.7%
13,O=C(Nc1cccnc1N1CCSCC1)c1ccc2c(c1)CCO2,39.6%
14,CN(C)C(=O)N1C[C@@H]2CCCO[C@@H]2[C@H](N(C)Cc2ccco2)C1,41.8%
15,c1cc(CCNc2ncc(-c3cnccn3)c(C3CC3)n2)ccn1,28.5%
16,Cc1cc(C)n(CCC(=O)N2CCCC(c3cc(C(N)=O)[nH]n3)C2)n1 (stereo unspecified),16.8%
17,COc1ccc2c(c1)OCC(CNC1CCc3nc(C)nn3C1)=C2 (stereo unspecified),85.2%
18,O=C(O)c1ccnc(SCC(=O)c2ccccc2)c1,9.55%
19,Cn1ccc(C(=O)NCc2ccc(CN3CCCCC3)cc2)cc1=O,-19.9%
20,Cc1noc(C)c1CCC(=O)N1CCN(Cc2cscn2)CC1,1.7%
21,CC(C)c1nccc(N2CCN(CC(=O)N3CCOCC3)CC2)n1,-0.96%
22,O=C(CSCC1CC1)N1CCCN(Cc2ccc(F)cc2)CC1,23.9%
